# DAX1 inh-1 – inhibits human nuclear receptor DAX1 | AID 504766 | HEK293 Gal4-DAX1 luciferase reporter, luminescence | inhibition, % at 6.75 µM | actives 0.99% (n = 340,000);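 active = inhibition above the mean over all tested compounds plus 3 SD, cut at about 4.2% in these data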;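 note: 0% = DAX1-transfected cells with DMSO and 100% = empty-vector control cells with DMSO; inhibition shows as a rise in luminescence from relieved DAX1 repression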
# hcDAF12 agonist – activators of H. contortus DAF-12 nuclear receptor. HEK293 hcDAF-12 lit1-tk-luc reporter, luminescence; 0% DMSO, 100% Δ7-dafachronic acid. activation, % at 6.8 µM. actives 1.4% (n = 370,000);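 active = activation above the mean of all tested compounds plus 3 SD, cut at about 5.5% in these data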;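 note: 100% = response to 3 µM Δ7-dafachronic acid high control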
# DAX1 inh-2 – blocks DAX1 repression of SF-1 activated StAR promoter | HEK293T StAR-luciferase reporter, SF-1/DAX-1 repression relief | inhibition, % at 6.8 µM | actives 1.1% (n = 370,000);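 active = inhibition above the mean over all tested compounds plus 3 SD, cut at about 3.6% in these data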;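 note: 0% = DAX-1 cells with DMSO and 100% = cells lacking DAX-1 with DMSO; higher inhibition means more luminescence from relief of DAX-1 repression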
# ssDAF-12 act – activators of S. stercoralis DAF-12 nuclear receptor | HEK293 ssDAF-12/GRIP1 lit1-tk-luc reporter, luminescence; % of 3 µM dafachronic acid response | activation, % at 6.8 µM | actives 1% (n = 370,000);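 active = activation above the mean over all tested compounds plus 3 SD, cut at about 0.9% in these data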;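 note: 0% = DMSO-only wells and 100% = 3 µM delta7-dafachronic acid wells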
# hgDAF12 agonist – hgDAF-12 agonism, primary luciferase screen | actives 1.8% (n = 370,000) | AID 687014 | HEK293 GAL4-hgDAF12 UAS-luciferase reporter, agonist luminescence; normalized to butyrate control | activation, % at 6.8 µM;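 active = activation above a cutoff set at the mean of all screened compounds plus 3 SD, cut at about 10% in these data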;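 note: 0% = DMSO wells and 100% = sodium butyrate wells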
# LXR ag – activates human LXR-beta, counter-screen for hcDAF-12 agonists | AID 743027 | HEK293 Gal4-LXR tk-luc reporter, luminescence, 24 h; normalized: DMSO 0%, positive control 100% | shares compounds with hcDAF12 agonist | activation, % at 6.8 µM | 3,400 tested, under 10 active;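 active = mean percent activation of the reporter above a cutoff set as the average over tested compounds plus their standard deviation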
# Target sequence (P55055 whole entry, looked up, the tested form may be a part): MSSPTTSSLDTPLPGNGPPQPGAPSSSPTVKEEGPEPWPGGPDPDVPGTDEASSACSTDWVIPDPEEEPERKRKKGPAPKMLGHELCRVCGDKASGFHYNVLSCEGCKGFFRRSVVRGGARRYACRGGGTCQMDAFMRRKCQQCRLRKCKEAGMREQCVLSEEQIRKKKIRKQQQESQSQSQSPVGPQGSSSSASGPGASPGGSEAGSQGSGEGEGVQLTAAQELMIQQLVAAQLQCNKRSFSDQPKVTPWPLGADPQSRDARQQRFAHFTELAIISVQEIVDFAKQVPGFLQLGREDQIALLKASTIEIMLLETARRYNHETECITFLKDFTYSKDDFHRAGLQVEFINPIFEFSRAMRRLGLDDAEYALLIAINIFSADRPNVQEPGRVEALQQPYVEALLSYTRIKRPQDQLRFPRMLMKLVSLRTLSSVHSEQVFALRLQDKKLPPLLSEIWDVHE
# hcDAF12 conf – confirmation of H. contortus DAF-12 agonists. activation, % at 6.8 µM. shares compounds with hcDAF12 agonist. actives 61% (n = 3,400). HEK293 hcDAF-12 lit1-tk-luc reporter, luminescence; % of Δ7-dafachronic acid response;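 active = mean activation across triplicate tests above the threshold derived from the earlier primary screen, cut at about 5.5% in these data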;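 note: 0% = DMSO only wells and 100% = 3 µM Δ7-dafachronic acid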
# Starred values were filed as active, the others as inactive; x = no result shown. This is a sample that favours compounds with a hit; in the whole collection about 4.1% have one here.
SMILES,DAX1 inh-1,hcDAF12 agonist,DAX1 inh-2,ssDAF-12 act,hgDAF12 agonist,LXR ag,hcDAF12 conf
Cc1ccccc1N=Nc1c(O)[nH]c2ccccc12,x,6.6*,0.3,2.2*,10.8*,1.0,15.9*
c1ccc2c(c1)oc1c(Nc3ccc4c(c3)OCCO4)ncnc12,-0.1,9.1*,3.6,0.6,12.2*,1.4,6.4*
Cc1ccoc1C(=O)Nc1ccc2ccccc2c1,-1.8,17.1*,1.4,0.4,12.2*,2.0,14.3*
CCOc1ccc(NC(=O)CSc2nc3c([nH]c4ccccc43)c(=O)n2C)cc1,1.1,9.8*,0.7,0.1,0.3,-0.3,6.2*
CCC1CCC(N2CCN(c3cccc(OC)c3)CC2)CC1 (centres undefined),-0.3,8.1*,0.6,0.2,9.7,0.0,1.2
CCc1ccc(NC(=S)N(CCN2CCOCC2)Cc2ccccc2F)cc1,-0.9,0.1,-0.5,-1.7,2.0,x,x
COc1ccccc1OCCOc1ccc(/C=C2/C(=N)N3OC(C)=CC3=NC2=O)cc1OC,-1.0,7.3*,-1.1,-1.1,5.1,-0.7,-3.3
Cc1cccc(NC(=O)[C@H](NC(=O)[C@@H]2Cc3ccccc3CN2)c2ccccc2)c1,-0.2,4.4,0.1,-0.8,1.4,x,x
Cc1c(C(=O)NCCCN2CCOCC2)oc2ccc(S(=O)(=O)N3CCOCC3)cc12,-0.4,0.0,-0.3,-1.4,-5.1,x,x
CCOC(=O)C1C(c2ccccc2)C(C(=O)OCC)C1c1ccccc1 (centres undefined),0.6,-3.5,-0.1,-1.6,0.8,x,x
COc1ccc2c(c1)c(=O)oc1cc(OCC(=O)NC3CC3)ccc12,0.5,0.7,0.1,-1.6,3.5,x,x
COc1ccc(CCC(=O)N/N=C/c2ccc3c(c2)OCO3)cc1,0.2,-0.7,-0.3,-0.7,2.5,x,x
CCS(=O)(=O)Nc1c(C(=O)O)[nH]c2ccccc12,0.1,7.6*,0.7,0.0,0.7,0.2,4.8
Cc1cccc(C)c1Nc1nnc(SC/C(O)=C(\C#N)c2nc3ccccc3[nH]2)s1,0.0,3.2,0.1,0.6,-0.3,x,x
COc1ccc(-c2cnc(C(O)c3ccccc3)[nH]2)cc1 (centres undefined),x,6.7*,4.3*,-0.7,8.4,0.8,7.1*
c1ccc(-c2c[nH]c3ccc(OCc4ccc5ccccc5n4)c(-c4ccccc4)c23)cc1,x,7.4*,0.1,-0.2,5.7,-0.2,3.0
O=C(NC1CCCCC1)c1cccs1,-0.6,-0.8,0.5,-0.9,2.0,x,x
O=C(Nc1ccccc1)Nc1nnc(-c2cccs2)s1,0.5,6.6*,1.0,-0.2,4.3,0.4,0.3
CCOC(=O)CC[C@H]1CC[C@]2(CCCN(C(=O)c3ccco3)C2)O1,x,-0.2,0.3,-1.1,-0.4,x,x
O=S1(=O)c2ccc(Br)cc2OC[C@@H](Cc2ccccc2)N1Cc1cn(CCC2OCCO2)nn1,x,-3.4,-1.3,-1.5,-2.8,x,x
O=C(N=Nc1c(O)[nH]c2ccccc12)c1cccs1,1.7,14.7*,4.4*,1.9*,20.8*,1.4,15.0*
O=C(CCCOc1ccccc1)N1CCN(c2ccccn2)CC1,0.8,10.4*,2.4,-0.5,8.0,1.1,6.4*
C=CCC[C@@H](CCCCC)OC(=O)/C=C/[C@H](O)[C@@H](O)C[C@@H](O)CC=C,x,-1.2,-1.9,-1.5,-1.8,x,x
CCN(C(=O)COC(=O)c1ccc2c(c1)OCO2)c1c(N)n(Cc2ccccc2)c(=O)[nH]c1=O,0.1,-2.1,-1.1,-0.6,-1.3,x,x
O=S(=O)(Nc1ccn(-c2ccccc2)n1)c1ccc(Br)cc1,-0.1,7.3*,1.6,-1.1,5.2,0.0,4.2
SMILES,DAX1 inh-1,hcDAF12 agonist,DAX1 inh-2,ssDAF-12 act,hgDAF12 agonist,LXR ag,hcDAF12 conf
COCCNC(=S)N(C)[C@H]1C[C@H]2c3[nH]c4ccccc4c3CCN2C(=O)[C@H]1[C@H](C)O,x,-0.4,1.0,-0.1,1.5,x,x
Cc1cc(C)c2nc(/N=C(\N)NC(=O)c3ccccc3)nc(C)c2c1,2.5,6.9*,1.5,-0.2,4.9,-0.3,1.9
COc1ccc(-n2c(SCC(=O)Nc3ccc(C(N)=O)cc3)nc3c([nH]c4ccccc43)c2=O)cc1OC,0.1,9.7*,3.3,0.9*,-1.7,-0.2,8.8*
O=C(NC1CCS(=O)(=O)C1)/C(=C\c1ccccc1)NC(=O)c1ccccc1 (centres undefined),-0.9,1.3,-0.2,-1.3,-0.7,x,x
O=C(OCC(=O)c1c[nH]c2ccccc12)c1cc2ccccc2cc1O,-1.0,8.0*,-0.4,-1.1,0.7,-0.3,3.7
CCC(C)Nc1nc(-c2c[nH]c3ccccc23)cs1 (centres undefined),1.2,8.8*,0.3,0.6,6.6,0.1,5.4
COc1ccccc1N1C(=O)CC(N(O)c2ccccc2)C1=O (centres undefined),1.6,6.7*,-0.2,-0.4,0.6,-0.3,3.1
CC(C)CCCCCCCCc1cccc(O)c1C(=O)O,x,-1.5,0.1,-0.7,-2.1,x,x
O=C(NCc1ccccc1)C(c1cc2ccccc2o1)n1c(=O)c(-c2cc3ccccc3[nH]2)nc2ccccc21 (centres undefined),x,9.2*,2.7,1.8*,5.6,-0.2,7.0*
O=C(NC1CCCC1)C1CCN(S(=O)(=O)c2ccc3[nH]c(=O)oc3c2)CC1,x,1.1,-0.6,-1.4,0.9,x,x
CN(C)c1ccc(CN(Cc2ccco2)C(=O)c2ccco2)cc1,-0.6,-1.4,0.6,-1.4,-2.1,x,x
C/C(=N\NS(=O)(=O)c1ccc([N+](=O)[O-])cc1)c1c[nH]c2ccccc12,0.6,10.6*,-0.7,-0.3,1.4,-0.2,1.6
Cc1cc(C2=NNC(=NC3CC3)SC2)c(C)n1Cc1ccco1,-3.3,-10.0,-4.1,-3.6,-20.5,x,x
CCCc1ccc(-c2cc(C(=O)NN3CCOCC3)c3ccccc3n2)cc1,0.4,0.6,-0.2,-1.1,2.6,x,x
Nc1ccc(-c2nc3ccc(N)cc3[nH]2)cc1,-0.7,-0.9,0.5,-2.0,-2.0,x,x
COC(=O)c1sc(NC(=O)c2oc3ccccc3c2C)nc1C,0.4,8.2*,1.2,0.7,8.0,0.7,4.6
Cc1cccc(C)c1Nc1cn[nH]c1,x,-2.3,-0.6,-0.8,-1.0,x,x
COc1ccc(C(=O)Nc2nnc(-c3cccs3)s2)cc1,1.5,6.8*,2.2,1.3*,9.5,1.6,17.0*
O=C(Nc1nc2ccccc2s1)c1cccc(N2C(=O)CCC2=O)c1,0.7,3.0,3.1,0.0,6.7,x,x
O=C(CSc1nnc(-c2ccccn2)o1)Nc1ccc(F)cc1,0.9,0.1,2.9,0.7,8.7,x,x
O=C(Nc1ccc(Cl)c(Cl)c1)Nc1ccccn1,3.6,-0.2,0.4,0.5,6.9,x,x
Cc1ccc(NC(=O)c2noc3c2CCCCC3)cc1,2.3,10.3*,3.4,1.2*,11.5*,1.8,8.2*
Cc1ccc(-n2nnc(-c3nccn3C)n2)cc1,-3.2,6.9*,3.1,0.0,6.6,1.1,7.3*

# Bioassay records from PubChem BioAssay.
